# Assay results: PubChem BioAssay AID651661 (Broad Institute, 2012)
# The campaign covered roughly 350,000 compounds. About 2,300 (0.66%) were called active. Many of the other results were omitted from the sample, so actives are more common in it than they were. Values without a mark were called inactive.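 How the source made its calls: active means mean inhibition of at least 50% after viability correction, with every replicate also passing that limit; inconclusive means mean reaches 50% but only one of two replicates passes; inactive means the rest.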
# Test: EWS/Fli-driven NR0B1 reporter inhibitors, primary screen, A673 cells, NR0B1 luciferase, luminescence, MLPCN library (AID 651661);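 further: firefly luciferase signal divided by Alamar Blue viability fluorescence both relative to DMSO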
# Settings: viability-normalised, at 12.6 µM, hits give high values
row,SMILES,inhibition
1,S=C(c1ccc(-c2ccccc2)o1)N1CCCCC1,-59.7%
2,Cc1cccc(NS(=O)(=O)c2ccc(-c3cnc(C4CC4)o3)cc2)c1,53.1% (active)
3,N#C[C@@H]1[C@H](c2ccc(C#Cc3cccc(F)c3)cc2)[C@@H](CO)N1C(=O)C1CCCC1,59.3% (active)
4,CCNC(=O)[C@H]1[C@H](CO)[C@H]2Cn3c(ccc(-c4cccc(OC)c4)c3=O)[C@H]2N1Cc1nccs1,2.22%
5,CCC(=O)N(C)C[C@H]1Oc2cc(-c3ccccc3F)ccc2S(=O)(=O)N([C@H](C)CO)C[C@@H]1C,1.15%
6,C[C@H](CO)N1C[C@H](C)[C@@H](CN(C)C(=O)C2CCCCC2)OCCCC[C@H](C)Oc2ccc(N(C)C)cc2C1=O,-2.95%
7,CC(=O)Nc1ccc(S(=O)(=O)Nc2ccc(-c3ccc4nnc(C)n4n3)cc2)cc1,18.6%
8,Cc1ccc(-c2nn(-c3ccccc3)cc2/C=C2\SC(=S)N(CCCCCC(=O)O)C2=O)o1,-10.8%
9,COc1cccc(/C=C2\SC(=S)N(CCCC(=O)N3CCOCC3)C2=O)c1,-15.9%
10,CC[C@]1(O)CC2CN(CCc3c([nH]c4ccccc34)[C@@](C(=O)OC)(c3cc4c(cc3OC)N(C=O)[C@H]3[C@@](O)(C(=O)OC)[C@H](OC(C)=O)[C@]5(CC)C=CCN6CC[C@]43[C@@H]65)C2)C1 (some centres not stated),61.7% (active)
11,Cc1nc(N=C(N)N)nc2c(C)cccc12,34.9%
12,COc1cc(/C=C(/NC(=O)c2ccc(Cl)cc2Cl)C(=O)O)cc(OC)c1OC,11.1%
13,Cc1nnc(NC(=O)C(c2ccccc2)c2ccccc2)s1,11.8%
14,C[C@@H]1CN([C@@H](C)CO)C(=O)c2cc(NS(=O)(=O)c3cn(C)cn3)ccc2O[C@@H](C)CCCCO[C@@H]1CN(C)Cc1ccncc1,4.01%
15,CCn1c(SCC(=O)Nc2ccc3c(c2)OCCO3)nnc1-c1ccncc1,4.78%
16,O=C(Nc1ccc(Cl)cc1)C1Cc2c(-c3ccc4c(c3)OCO4)ccnc2O1 (configuration not stated),8.69%
17,C[C@@H]1CN([C@H](C)CO)C(=O)c2cc(NC(=O)Nc3ccc4c(c3)OCO4)ccc2O[C@@H](C)CCCCO[C@@H]1CN(C)Cc1ccc2c(c1)OCO2,11.6%
18,CO[C@@H]1CN(C)C(=O)c2ccc(NC(=O)NC(C)C)cc2OC[C@@H](C)N(Cc2ccc(-c3ccccn3)cc2)C[C@H]1C,0.576%
19,O=C(Cc1ccccn1)N1CC(=O)N2[C@H](CO)[C@H](c3ccc(C#CCC4CCCC4)cc3)[C@@H]2C1,-3.29%
20,CC(=O)N(C)C[C@H]1Oc2ncc(C#Cc3ccccn3)cc2C(=O)N([C@H](C)CO)C[C@@H]1C,1.56%
21,Cc1ccc(S(=O)(=O)Nc2ccc3c(c2)C(=O)N([C@H](C)CO)C[C@H](C)[C@H](CN(C)Cc2ccc(C(=O)Nc4ccccc4N)cc2)OCCCC[C@@H](C)O3)cc1,8.6%
22,C[C@H]1CN([C@@H](C)CO)C(=O)c2ccccc2-c2ccccc2CO[C@@H]1CN(C)C(=O)CCN(C)C,2.93%
23,COc1ccc(-c2nc3ccc(Br)cn3c2Cc2ccc(C)cc2)cc1OC,-33.3%
24,CO[C@H]1CN(C)C(=O)c2ccc(NC(C)=O)cc2OC[C@H](C)N(C(=O)Cc2ccccn2)C[C@@H]1C,-1.41%

row,SMILES,inhibition
1,CNC[C@H]1OCCCC[C@@H](C)Oc2ccc(NC(=O)c3ccncc3)cc2C(=O)N([C@H](C)CO)C[C@H]1C,0.415%
2,COc1ccc(-c2noc(CNC(=O)C(C)Oc3ccccc3)n2)cc1 (configuration not stated),-7.08%
3,COc1ccc2c3c(n(C)c2c1)[C@H](CO)N(Cc1ccc(F)cc1)CC31CN(CC2CCOCC2)C1,-3.68%
4,O=C(Nc1ccc(F)cc1)N1CCCCN2[C@H](CO)[C@H](c3ccc(C#Cc4ccccc4)cc3)[C@H]2C1,84.6% (active)
5,O=C(C[C@@H]1C[C@@H]2c3cc(NS(=O)(=O)c4ccc(F)cc4)ccc3O[C@@H]2[C@@H](CO)O1)N1CCOCC1,-1.95%
6,CO[C@H]1CN(C)C(=O)c2ccc(NS(C)(=O)=O)cc2OC[C@@H](C)N(Cc2ccccc2)C[C@H]1C,-2.52%
7,O=C(C[C@H]1C[C@H]2c3cc(NC(=O)C4CCC4)ccc3O[C@H]2[C@@H](CO)O1)NCc1ccc(Cl)cc1,-0.922%
8,C[C@H](CO)N1C[C@H](C)[C@@H](CN(C)Cc2ccc(-c3ccccc3)cc2)Oc2ccc(NC(=O)CCC(F)(F)F)cc2CC1=O,72.1% (active)
9,C[C@@H]1CN([C@H](C)CO)C(=O)c2cc(NC(=O)Nc3ccccc3)ccc2O[C@@H](C)CCCCO[C@H]1CN(C)Cc1ccc(C(F)(F)F)cc1,71.6% (active)
10,Cc1nc2ccccc2n1CC(=O)N/N=C/c1cccs1,3.45%
11,COc1cccc(NC(=O)C[C@H]2CC[C@@H]3[C@H](COc4ccc(NC(C)=O)cc4C(=O)N3C)O2)c1,-0.492%
12,COc1ccc2c3c(n(C)c2c1)[C@@H](CO)N(CC1CC1)CC31CN(C(=O)Nc2c(C)noc2C)C1,-1.03%
13,O=C(O)CCCCCNc1ncnc2ccc(Br)cc12,-0.908%
14,CO[C@@H]1CN(C)C(=O)c2ccc(NC(=O)Nc3c(C)noc3C)cc2OC[C@@H](C)NC[C@H]1C,1.67%
15,COCC(=O)Nc1ccc2c(c1)C(=O)N(C)C[C@H](OC)[C@@H](C)CN(CCc1ccccc1)[C@@H](C)CO2,2.64%
16,CC(OC(=O)c1ccc(Cl)cc1O)C(=O)NCCC1=CCCCC1 (configuration not stated),1.44%
17,COCC(=O)Nc1ccc2c(c1)C(=O)N(C)[C@@H]1CC[C@H](CC(=O)NCCc3ccccc3)O[C@@H]1CO2,6.92%
18,COc1cccc(CNC(=O)c2nnn(CC(=O)Nc3cc(Cl)ccc3C)c2N)c1,2.98%
19,C[C@H](CO)N1C[C@H](C)[C@H](CN(C)Cc2ccc(C(F)(F)F)cc2)Oc2ccc(NC(=O)CCCCCC(=O)Nc3ccccc3N)cc2CC1=O,52.3% (active)
20,Cc1cccc(-n2ncc3c(=O)[nH]c(SCC(=O)Nc4cc(C)on4)nc32)c1,-9.98%
21,CS(=O)(=O)N1CC2(C1)[C@H](c1ccccc1)[C@H](CO)N2Cc1ccc(F)cc1,-3.95%
22,CCC(=O)Nc1ccc2c(c1)C(=O)N(C)C[C@H](OC)[C@@H](C)CN(C(=O)c1cnccn1)[C@@H](C)CO2,4.08%
23,Cc1ccc(-c2cn3cc(C)ccc3n2)cc1,66.7% (active)
